Source: PubChem BioAssay
PPC-1+TRAIL kill – kills PPC-1 cancer cells in the presence of TRAIL; PPC-1 cells + TRAIL, ATPLite viability luminescence; actives 0.41% (n = 220,000); cell killing (% activity), % at 4 µM or 5 µM;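 active = cell killing above 50% in the first pass at 4 µM, then a duplicate retest at 5 µM averaging 50% or more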;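 also: plate controls were cells with TRAIL plus DMSO for no effect and medium-only wells lacking cells for full effect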
KKLEB tox – reduces viability of KKLEB cystic fibrosis airway cells; activity change (cytotoxicity), % at 5 µM; KKLEB CF airway cells viability, ATPlite luminescence, overnight; stronger effect = lower value; cells stimulated with P. aeruginosa culture filtrate; actives 0.36% (n = 360,000);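 active = corrected activity change at or below -50% at 5 µM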
HIF-2a block – HIF-2a inhibition; 786-0 RCC cells HIF-2a reporter, luciferase luminescence, overnight; actives 0.72% (n = 360,000); inhibition, % at 18.8 µM; AID 624352;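 active = inhibition of the luminescence signal of 40% or more relative to plate controls, in a single-dose primary screen at 18.75 µM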
CF NFkB inh – cystic fibrosis NF-kB activation inhibition. KKLEB NF-kB-GFP reporter, PAF-induced, GFP fluorescence overnight. inhibition, % at 5 µM. actives 0.86% (n = 360,000);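 active = at least 50% inhibition at 5 µM, scaled per plate between neutral and stimulator controls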;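 also: PAF is a Pseudomonas aeruginosa culture filtrate used as stimulus; plate controls were PAF-stimulated DMSO wells for no effect and unstimulated DMSO wells for full effect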
iPSC survival up – enhancers of human iPSC single-cell survival; hiPSC single-cell survival, ATPlite luminescence; 100% = ROCK inhibitor wells, 0% = DMSO; survival enhancement, % at 20 µM; actives 0.044% (n = 360,000); in the data active = survival enhancement above about 18%;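 also: cells exposed to compounds for 16 hours before the ATP read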
C8 TRAIL sens – sensitizes caspase-8 expressing cells to TRAIL; NB7+C8 cells + TRAIL, ATPlite viability luminescence; inhibition (viability loss, TRAIL sensitization), % at 10 µM; actives 1% (n = 360,000); AID 624354;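 active = compounds causing at least 50% loss of cell viability in the single-dose screen, relative to plate controls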
An asterisk follows results filed as active. In the library only some 2.2% were active in any assay of this set; here they are far more common.

For CCCCCCCN(C(=O)CCl)c1cccc(C)c1 the results were PPC-1+TRAIL kill 16, KKLEB tox -87*, HIF-2a block 19, CF NFkB inh 78*, iPSC survival up 0 and C8 TRAIL sens 95*.
Screening O=C(OCc1ccccc1)c1cnc(Cl)c(Cl)c1 returned KKLEB tox 4, HIF-2a block -3, CF NFkB inh -17, iPSC survival up -1 and C8 TRAIL sens -1.
For Nc1nc(=S)c2[nH]cnc2[nH]1 the results were KKLEB tox -6, HIF-2a block 13, CF NFkB inh 2, iPSC survival up -1 and C8 TRAIL sens 75*.
`CCCC(=O)N1CCN(c2ccc(NC(=O)c3cc4ccccc4o3)cc2Cl)CC1` gave PPC-1+TRAIL kill 30, KKLEB tox -11, HIF-2a block -65, CF NFkB inh -2, iPSC survival up 0 and C8 TRAIL sens 54*.
Screening Cc1ccc(S(=O)(=O)c2ccc([N+](=O)[O-])o2)cc1 returned KKLEB tox -89*, HIF-2a block 89*, CF NFkB inh 78*, iPSC survival up -1 and C8 TRAIL sens 92*.
Screening Cc1ccc(-c2nn(-c3ccccc3)cc2NC(=O)CCl)cc1 returned PPC-1+TRAIL kill 28, KKLEB tox -34, HIF-2a block -76, CF NFkB inh 25, iPSC survival up -1 and C8 TRAIL sens 56*.
`CC(OC(=O)c1ccc(S(=O)(=O)N2CCCCC2)cc1)C(=O)Nc1ccc(C(N)=O)cc1` (centres undefined) gave KKLEB tox -3, HIF-2a block 0, CF NFkB inh -12, iPSC survival up 40* and C8 TRAIL sens 7.
`Cc1cc(C)cc(N2C(N)=NC(N)=NC2c2cccc(Cl)c2)c1` (centres undefined) gave KKLEB tox -11, HIF-2a block 13, CF NFkB inh 10, iPSC survival up 0 and C8 TRAIL sens 69*.
`CS(=O)(=O)c1ccc(Cl)c(NC(=O)COC(=O)COc2ccc3c(c2)CCC3)c1` gave KKLEB tox 20, HIF-2a block 8, CF NFkB inh -20, iPSC survival up 0 and C8 TRAIL sens -8.
Screening Cc1cc(C(=O)COC(=O)c2cc(O)c3ccccc3c2O)c(C)n1CC1CCCO1 (centres undefined) returned PPC-1+TRAIL kill 9, KKLEB tox 8, HIF-2a block -6, CF NFkB inh 8, iPSC survival up 0 and C8 TRAIL sens 0.
For O=C(/C=C/Nc1ccc(F)cc1)c1ccco1 the results were PPC-1+TRAIL kill 48, KKLEB tox -5, HIF-2a block -180, CF NFkB inh -9, iPSC survival up -5 and C8 TRAIL sens 60*.
Screening O=C(N/N=C/c1ccc(O)cc1)c1[nH]c2ccc(Br)cc2c1-c1ccccc1 returned PPC-1+TRAIL kill -4, KKLEB tox -27, HIF-2a block 18, CF NFkB inh 58*, iPSC survival up -3 and C8 TRAIL sens -36.
For COc1ccc(Cl)cc1C(=O)Nc1nc2ccccc2[nH]1 the results were KKLEB tox -52*, HIF-2a block 33, CF NFkB inh -31, iPSC survival up 0 and C8 TRAIL sens 81*.
Screening COc1ccc(C(=O)COC(=O)c2nc3nccc(C)n3n2)cc1F returned KKLEB tox 11, HIF-2a block 2, CF NFkB inh 0, iPSC survival up 1 and C8 TRAIL sens -7.
O=C1Nc2ccccc2N(C(=O)c2ccc3ccccc3c2)C1c1nc2ccccc2[nH]1 (centres undefined) was read as HIF-2a block -216, iPSC survival up -1 and C8 TRAIL sens 58*.
CCOc1ccc(C(C(=O)NCC2CCCO2)N(Cc2cccc(OC)c2)C(=O)c2snc(C(N)=O)c2N)cc1 (centres undefined) was read as KKLEB tox -1, HIF-2a block 4, CF NFkB inh -12, iPSC survival up 2 and C8 TRAIL sens -11.
`O=C(Nc1nc(-c2ccccn2)cs1)C1CC1` gave PPC-1+TRAIL kill -2, KKLEB tox -15, HIF-2a block -172, CF NFkB inh 26, iPSC survival up -1 and C8 TRAIL sens 13.
Screening CC(=O)Nc1ccc(/C=C/c2nc3ccccc3o2)cc1 returned KKLEB tox 8, HIF-2a block -217, CF NFkB inh -22, iPSC survival up -1 and C8 TRAIL sens 9.
`O=C(Nc1ccc2cn[nH]c2c1)c1c(Cl)cccc1Cl` gave PPC-1+TRAIL kill -5, KKLEB tox -4, HIF-2a block 7, CF NFkB inh 4, iPSC survival up 3 and C8 TRAIL sens 13.
O=C(NCC(=O)N1CCN(c2ccccc2O)CC1)c1ccc2c(c1)OCO2 was read as KKLEB tox 3, HIF-2a block 1, CF NFkB inh 6, iPSC survival up 2 and C8 TRAIL sens -9.
Screening O=C(COC(=O)c1ccccn1)Nc1ccc2c(c1)OCCO2 returned KKLEB tox -5, HIF-2a block -11, CF NFkB inh -14, iPSC survival up -1 and C8 TRAIL sens 3.
Cc1ccnc(N/C=C/C(=O)c2ccc(Br)cc2)c1 was read as KKLEB tox -14, HIF-2a block -226, CF NFkB inh -13, iPSC survival up -1 and C8 TRAIL sens 44.
Screening O=C1CCC(=O)N1CCSC(=S)N1CCSCC1 returned PPC-1+TRAIL kill 3, KKLEB tox -2, HIF-2a block -27, CF NFkB inh 2, iPSC survival up 1 and C8 TRAIL sens -1.
Screening O=C(NCCN1CCOCC1)c1cc(Cl)ccc1Cl returned KKLEB tox 4, HIF-2a block 12, CF NFkB inh -13, iPSC survival up 0 and C8 TRAIL sens 5.
CCN(CC)C(=O)c1nn(-c2ccccc2)c2c1C1CCC2(C)C1(C)C (centres undefined) was read as PPC-1+TRAIL kill -3, KKLEB tox -14, HIF-2a block -5, CF NFkB inh 15, iPSC survival up 0 and C8 TRAIL sens 51*.
`COC1=CC(=O)c2c(ccc3ncnc(N)c23)C1=O` gave KKLEB tox -90*, HIF-2a block 91*, CF NFkB inh 82*, iPSC survival up -3 and C8 TRAIL sens 92*.
`COc1cc(NC(=O)Nc2nc(C(N)Cc3ccc(C(F)(F)F)cc3)cs2)cc(OC)c1OC` (centres undefined) gave KKLEB tox 2, HIF-2a block 2, CF NFkB inh -1, iPSC survival up -5 and C8 TRAIL sens 53*.
For O=C(NN=Cc1ccc2c(c1)CCN2)c1cccs1 the results were KKLEB tox -23, HIF-2a block -212, CF NFkB inh 0, iPSC survival up -3 and C8 TRAIL sens 50*.
